Test results as given in ChEMBL document CHEMBL1961873, “Compounds: GSK PKIS; Assays: Nanosyn kinase panel” (2012).

target: T1, Rhodopsin kinase GRK7 (Homo sapiens) (UniProt Q8WTQ7); conditions: at 1 µM
T1 sequence (whole entry): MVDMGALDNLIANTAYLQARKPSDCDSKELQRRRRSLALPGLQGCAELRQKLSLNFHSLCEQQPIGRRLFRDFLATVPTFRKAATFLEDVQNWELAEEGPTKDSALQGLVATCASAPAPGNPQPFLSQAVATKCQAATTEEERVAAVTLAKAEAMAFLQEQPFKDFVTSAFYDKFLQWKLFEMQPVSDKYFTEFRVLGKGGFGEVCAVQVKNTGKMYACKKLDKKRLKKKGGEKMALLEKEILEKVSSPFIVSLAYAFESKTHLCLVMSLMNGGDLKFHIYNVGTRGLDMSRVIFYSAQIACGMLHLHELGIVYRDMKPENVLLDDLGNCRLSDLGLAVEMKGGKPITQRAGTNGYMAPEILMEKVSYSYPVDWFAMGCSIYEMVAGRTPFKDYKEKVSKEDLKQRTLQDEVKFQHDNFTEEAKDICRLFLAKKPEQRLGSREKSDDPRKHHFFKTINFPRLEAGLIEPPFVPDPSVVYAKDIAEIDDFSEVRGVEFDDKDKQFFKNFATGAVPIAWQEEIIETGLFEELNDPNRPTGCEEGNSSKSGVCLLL
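Note: mean percent inhibition of GRK7, profiled as part of the GSK PKIS screen.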

In order of falling inhibition:
1. O=C(Nc1n[nH]c2nc(-c3ccc(O)cc3)c(Br)cc12)C1CC1  17.4%
2. O=C1Nc2ccccc2/C1=C/Nc1ccc(-n2cncn2)cc1  14.9%
3. COc1cc(N2CCN(C(C)C)CC2)ccc1Nc1nc(Nc2ccc(F)cc2C(=O)NC[C@@H](O)CO)c2cc[nH]c2n1  13.3%
4. NC(=O)c1cc(-c2ccc(F)cc2)cc(-c2ccncc2)c1N  11.1%
5. O=C1NC(=O)C(c2cccc(Cl)c2)=C1Nc1ccc(Cl)c(C(=O)O)c1  9.31%
6. COc1ccc2cc(-c3c(-c4ccncc4)nc(-c4ccc(S(C)(=O)=O)cc4C)n3C)ccc2c1  8.69%
7. Fc1ccc(-c2c(-c3ccncc3)nc3n2CCS3)cc1  7.9%
8. NS(=O)(=O)c1ccc(N/N=C2\C(=O)Nc3ccc(-c4cnco4)cc32)cc1  7.29%
9. O=C(Nc1n[nH]c2cc(-c3cc(F)ccc3F)ccc12)C1CC1  6.2%
10. Fc1ccc(-c2nc3n(c2-c2ccncc2)CCS3)cc1  5.18%
11. CS(=O)(=O)CCNCc1cc(-c2cc3c(Nc4ccc(OCc5cccc(F)c5)c(Cl)c4)ncnc3s2)cs1  4.24%
12. CCN(CC)Cc1ccc(Nc2nccc(-c3cnn4ncccc34)n2)cc1  3.71%
13. C[C@@H](Oc1cc(-n2cnc3ccc(OC4CCN(C)CC4)cc32)sc1C(N)=O)c1ccccc1Cl  3.62%
14. Fc1ccc(-c2ncn(C3CCNCC3)c2-c2ccnc(Oc3ccc(Oc4ccccc4)cc3)n2)cc1  3.4%
15. Cc1ccc(C(=O)NC2CCC2)cc1-c1ccc(C(=O)NCC2CC2)cc1  3.16%
16. CCc1nccc2c1nc(-c1nonc1N)n2CC  2.78%
17. COc1ccc2ncn(-c3cc(O[C@H](C)c4ccccc4Cl)c(C(N)=O)s3)c2c1  2.33%
18. c1ccc(Oc2ccc(Nc3ncc(-c4ccccc4)o3)cc2)cc1  2%
19. COc1cc2ncn(-c3cc(OCc4ccccc4C(F)(F)F)c(C(C)=O)s3)c2cc1OC  1.62%
20. CN(c1ccc(NC(=O)Nc2c(Cl)cccc2Cl)cc1)c1ccnc(Nc2cccc(CS(C)(=O)=O)c2)n1  1.55%
21. CCC(=O)Nc1ccc(C)c(-c2ccc(C(=O)NCC3CC3)cc2)c1  1.14%
22. NC(=O)Cc1ccccc1Oc1nccc(-c2c(-c3ccc(F)cc3)ncn2C2CCNCC2)n1  1.09%
23. NS(=O)(=O)c1ccc(Nc2cc(-c3ccc(O)c(F)c3)n[nH]2)cc1  -0.64%
24. COc1ccc2cc(-c3c(-c4ccncc4)nc(-c4ccc([S+](C)[O-])cc4C)n3C)ccc2c1 (centres undefined)  -0.96%
25. Cc1ccc(NC(=O)c2ccoc2)cc1-c1ccc(C(=O)NCC2CC2)cc1  -1.36%
26. Nc1nccc(-c2c(-c3ccc(F)cc3)ncn2C2CCC(O)CC2)n1 (centres undefined)  -1.89%
27. Clc1ccc(CNc2nccc(-c3cnn4ncccc34)n2)cc1  -5.11%
28. COc1cc(Nc2ncc3c(C)nc(-c4cccc(Oc5ccccc5)c4)n3n2)cc(OC)c1OC  -5.43%
29. CN(C)CCCNc1nccc(-c2c(-c3ccc(F)cc3)nn3cc(C(F)(F)F)ccc23)n1  -5.64%
30. CN(C)CCOc1ccc(-c2cc(-c3ccc4c(c3)CCC4=NO)c(-c3ccncc3)o2)cc1  -5.7%
31. COc1cc(C)c(N(C)C(=O)CN(C)C)cc1Nc1nc(Nc2cccc(F)c2C(N)=O)c2cc[nH]c2n1  -6.16%
32. CCS(=O)(=O)c1ccc(OC)c(Nc2ncc(-c3ccccc3Cl)o2)c1  -6.79%
33. COC(=O)Nc1nc2ccc(Sc3ccc(NC(=O)Nc4cc(C(F)(F)F)ccc4F)cc3)cc2[nH]1  -6.83%
34. CCc1cccc(CC)c1/C=C/c1cncc(C(=O)NC)c1  -8.54%
